From publication PMC7862700, “An all-to-all approach to the identification of sequence-specific readers for epigenetic DNA modifications on cytosine”

What was measured:
Assay in all cases: DAPPL (digital affinity profiling via proximity ligation, sequencing); 10 mM Tris-HCl pH 7.5, 50 mM NaCl, 1 mM DTT, 4% glycerol, room temperature, 30 min; GST-TFs on glutathione beads, 16-mer random dsDNA library, 0.1% formaldehyde crosslink after washing; high values mean tight binding
[1] = target: T1, FEV (Homo sapiens, UniProt Q99581 1-238); settings: protein: recombinant; tags: N-terminal GST; dsDNA, one strand shown
T1 sequence: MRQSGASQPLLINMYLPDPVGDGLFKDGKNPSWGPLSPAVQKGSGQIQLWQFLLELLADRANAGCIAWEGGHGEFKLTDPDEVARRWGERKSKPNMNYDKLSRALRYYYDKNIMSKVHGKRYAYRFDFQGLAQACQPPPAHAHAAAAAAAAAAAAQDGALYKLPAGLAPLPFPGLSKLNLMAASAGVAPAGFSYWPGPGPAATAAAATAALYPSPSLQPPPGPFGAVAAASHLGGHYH
In short: (§1)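 Beads coated with glutathione captured GST-fused human transcription factors that had been expressed in yeast, and the factors were then given DNA barcodes and pooled with a tag-only sample. The pools were incubated with 200 nmole of a random double-stranded 16-mer DNA library in Tris/NaCl/DTT/glycerol buffer for 30 min at room temperature, washed, crosslinked with 0.1% formaldehyde and proximity-ligated with BsaI/T4 ligase at 37 °C for 1 h. PCR amplification and Illumina NextSeq500 sequencing came last. Binding signal is each hexamer's read frequency for a factor divided by its frequency for the tag-only sample.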

[2] = target: ETV5 (Homo sapiens, UniProt P41161 1-510); settings: protein: recombinant; tags: N-terminal GST; dsDNA, one strand shown
In short: as §1

[3] = target: HSF1 (Homo sapiens, UniProt Q00613 1-529); settings: protein: recombinant; tags: N-terminal GST; chain copies: 3; dsDNA, one strand shown
In short: as §1

[4] = target: T2, SPIC (Homo sapiens, UniProt Q8N5J4 1-248); settings: protein: recombinant; tags: N-terminal GST; dsDNA, one strand shown
T2 sequence: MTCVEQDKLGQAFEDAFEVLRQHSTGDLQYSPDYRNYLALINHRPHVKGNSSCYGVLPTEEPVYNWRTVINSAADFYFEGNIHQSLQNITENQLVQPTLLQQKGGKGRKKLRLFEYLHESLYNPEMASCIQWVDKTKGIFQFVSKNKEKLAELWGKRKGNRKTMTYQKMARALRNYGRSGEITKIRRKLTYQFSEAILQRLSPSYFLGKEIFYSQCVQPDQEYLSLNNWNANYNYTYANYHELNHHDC
In short: as §1

[5] = target: ELF4 (Homo sapiens, UniProt Q99607 1-663); settings: protein: recombinant; tags: N-terminal GST; dsDNA, one strand shown
In short: as §1

[6] = target: T3, ELK4 (Homo sapiens, UniProt P28324-2 1-405); settings: protein: recombinant; tags: N-terminal GST; dsDNA, one strand shown
T3 sequence: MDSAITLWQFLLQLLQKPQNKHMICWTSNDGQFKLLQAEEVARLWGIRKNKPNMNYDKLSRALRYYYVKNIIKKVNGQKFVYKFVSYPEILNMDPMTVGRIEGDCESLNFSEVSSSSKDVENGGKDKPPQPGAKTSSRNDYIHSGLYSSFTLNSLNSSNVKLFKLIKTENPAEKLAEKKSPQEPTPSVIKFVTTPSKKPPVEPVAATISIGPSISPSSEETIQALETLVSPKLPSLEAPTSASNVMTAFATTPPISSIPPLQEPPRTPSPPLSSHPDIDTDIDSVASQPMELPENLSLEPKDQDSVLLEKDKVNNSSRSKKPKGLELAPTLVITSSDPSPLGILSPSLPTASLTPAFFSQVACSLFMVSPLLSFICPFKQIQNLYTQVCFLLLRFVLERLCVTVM
In short: as §1

[7] = target: T4, ETV2 (Homo sapiens, UniProt O00321 1-342); settings: protein: recombinant; tags: N-terminal GST; dsDNA, one strand shown
T4 sequence: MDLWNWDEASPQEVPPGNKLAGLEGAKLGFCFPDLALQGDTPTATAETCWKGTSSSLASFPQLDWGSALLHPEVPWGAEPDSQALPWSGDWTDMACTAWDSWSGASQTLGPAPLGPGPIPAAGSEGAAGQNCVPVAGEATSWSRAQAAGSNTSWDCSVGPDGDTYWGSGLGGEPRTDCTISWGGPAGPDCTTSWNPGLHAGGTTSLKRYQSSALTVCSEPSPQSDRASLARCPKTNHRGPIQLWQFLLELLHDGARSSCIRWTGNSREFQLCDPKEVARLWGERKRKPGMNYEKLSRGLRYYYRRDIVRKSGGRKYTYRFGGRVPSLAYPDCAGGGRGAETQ
In short: as §1

[8] = target: T5, ELF3 (Homo sapiens, UniProt P78545 1-371); settings: protein: recombinant; tags: N-terminal GST; dsDNA, one strand shown
T5 sequence: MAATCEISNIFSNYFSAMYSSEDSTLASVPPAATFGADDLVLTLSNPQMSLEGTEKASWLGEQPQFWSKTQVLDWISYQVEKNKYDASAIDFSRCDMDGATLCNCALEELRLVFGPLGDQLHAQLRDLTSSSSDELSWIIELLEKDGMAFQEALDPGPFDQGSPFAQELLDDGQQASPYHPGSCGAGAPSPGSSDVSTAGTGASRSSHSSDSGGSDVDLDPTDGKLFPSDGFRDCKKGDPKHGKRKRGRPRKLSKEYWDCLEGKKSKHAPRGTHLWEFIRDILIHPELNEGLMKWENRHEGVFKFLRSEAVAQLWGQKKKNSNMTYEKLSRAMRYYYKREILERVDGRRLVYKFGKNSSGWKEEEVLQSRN
In short: as §1

[9] = target: CRX (Homo sapiens, UniProt O43186 1-299); settings: protein: recombinant; tags: N-terminal GST; dsDNA, one strand shown
In short: as §1

[10] = target: ETV1 (Homo sapiens, UniProt P50549 1-477); settings: protein: recombinant; tags: N-terminal GST; dsDNA, one strand shown
In short: as §1

[11] = target: T6, ERF (Homo sapiens, UniProt P50548 1-548); settings: protein: recombinant; tags: N-terminal GST; dsDNA, one strand shown
T6 sequence: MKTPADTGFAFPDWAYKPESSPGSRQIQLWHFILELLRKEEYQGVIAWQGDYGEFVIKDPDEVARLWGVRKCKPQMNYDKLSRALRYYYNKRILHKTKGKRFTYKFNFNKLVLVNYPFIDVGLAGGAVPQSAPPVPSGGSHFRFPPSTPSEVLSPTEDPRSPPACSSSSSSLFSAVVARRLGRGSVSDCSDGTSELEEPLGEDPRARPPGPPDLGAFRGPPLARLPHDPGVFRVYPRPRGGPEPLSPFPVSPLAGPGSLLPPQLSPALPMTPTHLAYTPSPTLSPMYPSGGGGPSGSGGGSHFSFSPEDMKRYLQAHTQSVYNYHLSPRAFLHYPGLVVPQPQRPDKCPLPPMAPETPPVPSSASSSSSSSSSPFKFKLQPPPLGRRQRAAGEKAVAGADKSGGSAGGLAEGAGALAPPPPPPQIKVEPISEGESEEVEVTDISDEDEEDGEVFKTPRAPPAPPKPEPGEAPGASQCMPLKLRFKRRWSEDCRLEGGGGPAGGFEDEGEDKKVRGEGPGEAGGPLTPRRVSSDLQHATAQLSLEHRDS
In short: as §1

[12] = target: T7, ETV3L (Homo sapiens, UniProt Q6ZN32 1-361); settings: protein: recombinant; tags: N-terminal GST; dsDNA, one strand shown
T7 sequence: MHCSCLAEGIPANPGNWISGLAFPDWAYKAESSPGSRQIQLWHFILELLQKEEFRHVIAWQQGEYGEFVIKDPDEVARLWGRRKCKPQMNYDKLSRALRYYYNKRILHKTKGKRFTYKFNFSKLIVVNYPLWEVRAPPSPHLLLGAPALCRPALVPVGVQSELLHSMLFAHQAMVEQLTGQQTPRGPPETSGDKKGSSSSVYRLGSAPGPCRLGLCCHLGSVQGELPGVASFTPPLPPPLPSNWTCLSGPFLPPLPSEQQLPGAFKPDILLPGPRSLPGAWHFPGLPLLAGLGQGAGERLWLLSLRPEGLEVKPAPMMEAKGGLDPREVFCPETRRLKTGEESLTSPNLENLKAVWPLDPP
In short: as §1

[13] = target: T8, ETS2 (Homo sapiens, UniProt P15036 1-469); settings: protein: recombinant; tags: N-terminal GST; dsDNA, one strand shown
T8 sequence: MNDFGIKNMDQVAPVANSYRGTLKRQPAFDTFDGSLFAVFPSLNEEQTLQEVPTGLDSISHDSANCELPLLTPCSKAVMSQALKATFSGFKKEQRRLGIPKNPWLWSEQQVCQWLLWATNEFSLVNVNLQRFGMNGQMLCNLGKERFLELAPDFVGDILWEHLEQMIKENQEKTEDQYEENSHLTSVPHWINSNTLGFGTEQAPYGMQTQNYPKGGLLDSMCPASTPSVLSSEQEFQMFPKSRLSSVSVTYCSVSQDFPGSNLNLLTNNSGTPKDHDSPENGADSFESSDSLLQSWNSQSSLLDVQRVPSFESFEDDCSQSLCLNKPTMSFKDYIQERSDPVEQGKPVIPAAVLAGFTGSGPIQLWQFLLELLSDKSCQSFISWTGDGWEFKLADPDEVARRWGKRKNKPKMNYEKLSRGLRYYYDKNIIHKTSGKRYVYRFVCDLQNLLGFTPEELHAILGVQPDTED
In short: as §1

[14] = target: T9, SPDEF (Homo sapiens, UniProt O95238 1-335); settings: protein: recombinant; tags: N-terminal GST; dsDNA, one strand shown
T9 sequence: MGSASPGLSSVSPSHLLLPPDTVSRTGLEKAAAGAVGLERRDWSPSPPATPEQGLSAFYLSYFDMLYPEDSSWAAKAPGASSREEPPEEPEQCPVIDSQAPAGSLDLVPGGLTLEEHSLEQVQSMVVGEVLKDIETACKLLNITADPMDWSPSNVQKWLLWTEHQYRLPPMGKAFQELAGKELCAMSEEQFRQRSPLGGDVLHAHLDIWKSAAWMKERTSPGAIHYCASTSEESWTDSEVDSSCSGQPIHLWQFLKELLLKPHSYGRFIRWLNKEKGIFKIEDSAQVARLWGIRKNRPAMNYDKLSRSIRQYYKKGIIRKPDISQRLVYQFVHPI
In short: as §1

[15] = target: T10, ETV7 (Homo sapiens, UniProt Q9Y603 1-341); settings: protein: recombinant; tags: N-terminal GST; dsDNA, one strand shown
T10 sequence: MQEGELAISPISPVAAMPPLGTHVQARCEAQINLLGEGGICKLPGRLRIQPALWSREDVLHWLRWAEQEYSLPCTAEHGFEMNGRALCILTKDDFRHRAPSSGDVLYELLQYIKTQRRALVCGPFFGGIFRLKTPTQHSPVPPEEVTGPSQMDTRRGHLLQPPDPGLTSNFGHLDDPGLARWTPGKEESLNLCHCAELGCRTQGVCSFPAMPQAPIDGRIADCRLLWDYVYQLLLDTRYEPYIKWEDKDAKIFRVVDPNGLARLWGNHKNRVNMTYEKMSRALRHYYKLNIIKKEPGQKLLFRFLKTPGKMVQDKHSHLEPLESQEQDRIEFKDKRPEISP
In short: as §1

[16] = target: T11, ELF5 (Homo sapiens, UniProt Q9UKW6-2 1-255); settings: protein: recombinant; tags: N-terminal GST; dsDNA, one strand shown
T11 sequence: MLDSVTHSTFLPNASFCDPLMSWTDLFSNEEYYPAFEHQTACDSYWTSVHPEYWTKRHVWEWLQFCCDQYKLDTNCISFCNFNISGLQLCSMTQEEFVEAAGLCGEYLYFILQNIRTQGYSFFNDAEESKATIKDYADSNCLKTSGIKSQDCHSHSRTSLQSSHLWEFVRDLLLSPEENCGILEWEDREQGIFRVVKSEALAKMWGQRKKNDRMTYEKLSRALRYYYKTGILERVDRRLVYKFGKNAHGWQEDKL
In short: as §1

[17] = target: T12, ETV3 (Homo sapiens, UniProt P41162-2 1-143); settings: protein: recombinant; tags: N-terminal GST; dsDNA, one strand shown
T12 sequence: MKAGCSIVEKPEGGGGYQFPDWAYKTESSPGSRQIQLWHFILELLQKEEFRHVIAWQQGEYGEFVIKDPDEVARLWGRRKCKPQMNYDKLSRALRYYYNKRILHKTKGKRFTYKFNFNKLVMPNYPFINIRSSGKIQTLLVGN
In short: as §1

[18] = target: ETV6 (Homo sapiens, UniProt P41212 1-452); settings: protein: recombinant; tags: N-terminal GST; dsDNA, one strand shown
In short: as §1

Sequence of CRX (O43186 whole entry): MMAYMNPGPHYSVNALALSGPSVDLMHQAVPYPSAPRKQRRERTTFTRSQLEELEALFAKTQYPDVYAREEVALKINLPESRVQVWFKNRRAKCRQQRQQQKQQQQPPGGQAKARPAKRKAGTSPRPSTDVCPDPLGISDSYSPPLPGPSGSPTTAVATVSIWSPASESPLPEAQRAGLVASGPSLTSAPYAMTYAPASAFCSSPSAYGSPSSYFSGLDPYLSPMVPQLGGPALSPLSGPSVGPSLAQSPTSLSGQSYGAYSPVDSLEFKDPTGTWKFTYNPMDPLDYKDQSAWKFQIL
Sequence of ETV1 (P50549 whole entry): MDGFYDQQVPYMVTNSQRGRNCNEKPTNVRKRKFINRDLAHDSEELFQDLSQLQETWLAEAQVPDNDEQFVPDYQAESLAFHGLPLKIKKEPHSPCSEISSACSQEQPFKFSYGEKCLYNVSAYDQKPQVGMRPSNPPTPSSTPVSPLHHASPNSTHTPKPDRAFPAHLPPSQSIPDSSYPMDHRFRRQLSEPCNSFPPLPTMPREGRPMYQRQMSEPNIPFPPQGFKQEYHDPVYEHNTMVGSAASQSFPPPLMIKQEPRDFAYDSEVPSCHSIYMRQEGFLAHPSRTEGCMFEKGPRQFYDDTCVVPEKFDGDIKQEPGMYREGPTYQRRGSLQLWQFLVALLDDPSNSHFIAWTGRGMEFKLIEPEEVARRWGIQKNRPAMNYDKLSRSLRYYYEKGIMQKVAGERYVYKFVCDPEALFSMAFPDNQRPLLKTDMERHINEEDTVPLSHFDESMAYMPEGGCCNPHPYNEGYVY
Sequence of ELF4 (Q99607 whole entry): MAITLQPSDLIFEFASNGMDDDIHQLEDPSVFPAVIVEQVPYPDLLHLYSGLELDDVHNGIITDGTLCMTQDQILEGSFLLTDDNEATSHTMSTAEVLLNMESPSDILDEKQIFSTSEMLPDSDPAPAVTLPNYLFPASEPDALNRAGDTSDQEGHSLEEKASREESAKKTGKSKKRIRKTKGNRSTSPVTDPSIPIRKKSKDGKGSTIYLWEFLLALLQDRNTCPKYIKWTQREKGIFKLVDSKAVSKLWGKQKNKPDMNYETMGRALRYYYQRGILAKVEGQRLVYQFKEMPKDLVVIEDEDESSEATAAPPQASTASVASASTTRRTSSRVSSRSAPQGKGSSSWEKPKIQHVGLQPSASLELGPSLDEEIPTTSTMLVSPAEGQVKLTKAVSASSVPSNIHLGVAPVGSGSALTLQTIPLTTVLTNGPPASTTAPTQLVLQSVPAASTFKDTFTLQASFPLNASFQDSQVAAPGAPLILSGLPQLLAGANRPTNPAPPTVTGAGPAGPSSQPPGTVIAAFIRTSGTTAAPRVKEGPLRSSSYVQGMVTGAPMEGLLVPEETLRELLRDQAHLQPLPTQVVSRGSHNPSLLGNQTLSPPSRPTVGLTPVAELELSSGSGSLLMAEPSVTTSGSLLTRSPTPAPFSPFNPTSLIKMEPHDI
Sequence of ETV6 (P41212 whole entry): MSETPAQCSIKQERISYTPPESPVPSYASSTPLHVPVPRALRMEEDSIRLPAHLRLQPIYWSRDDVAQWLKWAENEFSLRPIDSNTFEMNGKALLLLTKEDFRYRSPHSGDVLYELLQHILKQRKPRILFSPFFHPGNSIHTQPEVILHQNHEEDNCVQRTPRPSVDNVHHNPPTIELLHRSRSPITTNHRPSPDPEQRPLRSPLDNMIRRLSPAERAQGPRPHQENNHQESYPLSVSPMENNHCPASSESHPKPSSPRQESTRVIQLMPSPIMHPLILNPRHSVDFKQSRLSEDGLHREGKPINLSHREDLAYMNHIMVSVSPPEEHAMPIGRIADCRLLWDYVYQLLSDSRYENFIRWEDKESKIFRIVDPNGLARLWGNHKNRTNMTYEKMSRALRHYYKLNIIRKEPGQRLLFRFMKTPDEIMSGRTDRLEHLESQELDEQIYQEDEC
Sequence of HSF1 (Q00613 whole entry): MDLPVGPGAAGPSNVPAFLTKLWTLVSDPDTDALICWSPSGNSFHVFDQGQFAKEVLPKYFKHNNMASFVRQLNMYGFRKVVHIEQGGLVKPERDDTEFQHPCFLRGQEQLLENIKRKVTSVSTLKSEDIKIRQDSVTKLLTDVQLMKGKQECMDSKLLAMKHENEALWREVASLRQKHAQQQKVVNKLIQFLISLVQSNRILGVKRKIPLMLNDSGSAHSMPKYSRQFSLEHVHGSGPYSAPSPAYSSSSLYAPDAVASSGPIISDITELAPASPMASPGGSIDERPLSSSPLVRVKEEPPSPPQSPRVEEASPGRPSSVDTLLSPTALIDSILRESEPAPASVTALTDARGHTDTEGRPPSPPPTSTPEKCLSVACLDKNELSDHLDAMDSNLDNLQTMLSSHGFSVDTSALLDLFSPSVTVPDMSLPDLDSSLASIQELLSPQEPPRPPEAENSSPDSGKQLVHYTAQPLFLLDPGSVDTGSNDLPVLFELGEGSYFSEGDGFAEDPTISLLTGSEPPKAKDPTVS
Sequence of ETV5 (P41161 whole entry): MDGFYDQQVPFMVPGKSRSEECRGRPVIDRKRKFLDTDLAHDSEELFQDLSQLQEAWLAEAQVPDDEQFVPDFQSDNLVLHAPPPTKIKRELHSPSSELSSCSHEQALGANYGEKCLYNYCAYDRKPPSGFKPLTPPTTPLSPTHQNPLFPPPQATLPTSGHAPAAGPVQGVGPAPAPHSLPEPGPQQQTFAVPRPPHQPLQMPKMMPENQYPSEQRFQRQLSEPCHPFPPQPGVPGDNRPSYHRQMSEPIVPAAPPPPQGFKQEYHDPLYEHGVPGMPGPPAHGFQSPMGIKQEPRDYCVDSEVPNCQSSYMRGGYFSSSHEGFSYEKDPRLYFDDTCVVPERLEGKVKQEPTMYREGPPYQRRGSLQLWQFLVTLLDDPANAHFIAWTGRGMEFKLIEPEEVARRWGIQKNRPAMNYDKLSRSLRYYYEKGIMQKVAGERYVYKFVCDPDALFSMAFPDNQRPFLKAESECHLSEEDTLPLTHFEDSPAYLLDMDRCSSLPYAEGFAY

## TTCGAT
[1]
  binding signal: 1.27 fold enrichment (6-mer frequency, TF over GST control)
[2]
  binding signal: 1.36 fold enrichment (6-mer frequency, TF over GST control)
[3]
  binding signal: 1.79 fold enrichment (6-mer frequency, TF over GST control)
[4]
  binding signal: 1.3 fold enrichment (6-mer frequency, TF over GST control)
[5]
  binding signal: 1.27 fold enrichment (6-mer frequency, TF over GST control)
[6]
  binding signal: 1.16 fold enrichment (6-mer frequency, TF over GST control)
[7]
  binding signal: 1.23 fold enrichment (6-mer frequency, TF over GST control)
[8]
  binding signal: 1.42 fold enrichment (6-mer frequency, TF over GST control)
[9]
  binding signal: 1.56 fold enrichment (6-mer frequency, TF over GST control)
[10]
  binding signal: 1.34 fold enrichment (6-mer frequency, TF over GST control)
[11]
  binding signal: 1.4 fold enrichment (6-mer frequency, TF over GST control)
[12]
  binding signal: 1.33 fold enrichment (6-mer frequency, TF over GST control)
[13]
  binding signal: 1.33 fold enrichment (6-mer frequency, TF over GST control)
[14]
  binding signal: 1.18 fold enrichment (6-mer frequency, TF over GST control)
[15]
  binding signal: 1.22 fold enrichment (6-mer frequency, TF over GST control)
[16]
  binding signal: 1.2 fold enrichment (6-mer frequency, TF over GST control)
[17]
  binding signal: 1.24 fold enrichment (6-mer frequency, TF over GST control)
[18]
  binding signal: 1.14 fold enrichment (6-mer frequency, TF over GST control)
